# Pf apPOL inh: Pf-apPOL inhibitors, biochemical, fluorescence. Plasmodium falciparum apicoplast DNA polymerase (apPOL). Recombinant Pf-apPOL, molecular beacon fluorescence, 1.5 h. inhibition, % at 10 µM. 210,000 compounds, 0.25% hits. AID 1794808, 2022
# mHTT CaM bind: mutant huntingtin-calmodulin interaction inhibitors – biochemical, AlphaScreen, primary screen; P42858; AlphaScreen His-mHTT/GST-CaM binding, luminescence; inhibition, % at 15 µM; 190,000 compounds, 3.6% hits;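 note: 0% = both proteins with DMSO and 100% = one protein alone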
# An asterisk follows results filed as active; . = no result shown. Shown is part of a subset that was picked to be rich in hits. Cut-off read from the data, not from the text of the source: active = inhibition above about 50%; inactive = the rest.
SMILES,Pf apPOL inh,mHTT CaM bind
COCC(C)NC(=O)c1cc(-c2ccc(F)cc2)on1 (stereo not drawn),1.2,-2.0
O=S(=O)(C=Cc1ccccc1)N1CCN(c2ccc(-n3ccnc3)nn2)CC1,27.5,0.7
CC(C)C(=O)NC(c1ccco1)c1cc([N+](=O)[O-])c2cccnc2c1O (stereo not drawn),-19.3,100.0*
COCC1CCN(C(=O)c2cccnc2N2CCNC(c3ccccc3)C2)CC1 (stereo not drawn),4.2,-1.2
O=S(=O)(c1ccc(-c2csc(=Nc3ccccc3)n2CCCO)cc1)N1CCOCC1,-8.6,43.0
CCn1cc2c3c(cccc31)CN(C(=O)COc1ccccc1)CC2,-8.2,75.5*
O=C(c1ccc(-c2ccsc2)nc1)N1CCCC1,-6.2,-1.3
COC(=O)CNC(=O)N1CCOc2ccc(C)cc21,-5.5,2.4
CCc1ccc(S(=O)(=O)N2CCN(Cc3nc4ccccc4[nH]3)CC2)s1,-52.4,99.6*
CC1=NN(c2ccc(Cl)c(C(=O)O)c2)C(=O)/C1=C/c1ccc(Cl)cc1,3.0,6.0
Oc1ccccc1-c1cc(-c2ccc(Br)cc2)n[nH]1,-3.4,35.3
COc1ccc(-c2csc(N)n2)cc1OC,-1.5,17.7
O=C(CN1C(=O)C(c2ccccc2)=NC12CCCCC2)Nc1ccc(F)cc1,-6.2,36.7
O=C1OC(c2ccccc2[N+](=O)[O-])=N/C1=C/c1ccc(Cl)cc1Cl,3.4,5.0
O=[N+]([O-])c1cc(C=Nc2c(-c3ccco3)nc3ccccn23)c(Cl)cc1Cl,5.9,23.0
CC1(C)C(C=C(Cl)Cl)C1C(=O)Nc1ccc(Cl)cc1Cl (stereo not drawn),-11.1,-14.0
COc1ccc(Br)cc1/C=C1/N=C(c2ccccc2)OC1=O,-0.7,9.0
CCN1CCN(C2CCN(C(=O)c3ccc(C)cc3)CC2)C1=O,-4.9,-9.3
COc1ccc(-c2c([C@H]3[C@@H]4C=CCC[C@@]4(C)C(=O)N3Cc3ccccc3)ccc3ccccc23)cc1OC,0.7,100.5*
CSc1nnc2c(n1)OC(c1ccc(Br)s1)N(C(C)=O)c1ccccc1-2 (stereo not drawn),5.2,71.0*
CCn1cc2c3c(cccc31)CN(C(=O)CCc1ccc(OC)cc1)CC2,-4.2,58.5*
CC1Cc2cc(-c3cc(CC(=O)NCCc4ccc(S(N)(=O)=O)cc4)no3)ccc2O1 (stereo not drawn),-0.3,15.6
CCCCN(C)C(=O)c1nc(C)oc1C,-3.2,-7.0
O=C(CSc1nnc(-c2ccco2)c(-c2ccco2)n1)Nc1ccc(C(=O)O)cc1,4.3,29.0
CC(=O)Nc1ccc(C(=O)NCc2cccc(Cl)c2)c(N2CCOCC2)c1,-1.9,8.8
SMILES,Pf apPOL inh,mHTT CaM bind
Cc1nc(C(=O)N(C)C)c(C)n1C1CCN(C)CC1,-4.2,-1.4
Cc1ccc(C2CC(c3cccn3C)=NN2C(=O)CN(C)C(=O)C2CCC2)cc1 (stereo not drawn),-7.6,53.9*
O=C(NCCCn1ccnc1)C(=O)NCc1ccc(F)cc1,-5.8,70.2*
COCCNS(=O)(=O)c1ccc2nc(-c3ccccc3)[nH]c2c1,9.3,-1.0
OCCOCCNc1ncnc2c1c(-c1ccccc1)cn2-c1cccc(Cl)c1,-13.0,54.0*
COc1ccc(C2=NN(C(=O)CCC(=O)O)C(c3ccc(Br)cc3)C2)cc1 (stereo not drawn),6.2,15.0
Cc1ccc(N2CCN(C(=O)c3ccnc(N4CCNC(c5ccccc5)C4)c3)CC2)cc1 (stereo not drawn),-5.5,23.9
CCCc1nnc(NC(=O)C(CC)Sc2nnnn2-c2ccccc2)s1 (stereo not drawn),-2.6,-1.5
O=C1c2ccccc2C(=O)c2c1oc1c3c(ccc21)OCN(CC1CCCO1)C3 (stereo not drawn),9.6,39.8
CC1=Nc2ccccc2C1=Cc1c(O)n(-c2ccc(C)cc2)c(=O)[nH]c1=O,-43.9,12.0
O=c1cc(-c2ccc([N+](=O)[O-])cc2)nc2c(-c3ccc(Cl)cc3)c[nH]n12,4.5,54.5*
Cc1ccc(C2C3=C(NCCN=C3c3ccccc3)C(=O)N2c2ccccc2)cc1 (stereo not drawn),4.4,80.0*
CC1CCN(C(=O)c2cc3n(n2)C(C(F)(F)F)CC(c2ccccc2)N3)C2CCCCC12 (stereo not drawn),-10.6,58.0*
COc1cccc(CC(=O)N2CCc3c(c(C(=O)NCc4ccc(F)cc4)nn3C)C2)c1,-5.2,69.0*
O=c1c(O)c(-c2ccc(O)c(O)c2)oc2ccc(O)cc12,.,49.0
CCCN1CCC(=O)N([C@H](CSc2ccccc2)c2ccccc2)CC1,-6.6,33.9
CCn1c2ccccc2c2nnc(SCC(=O)Nc3cccc(C(F)(F)F)c3)nc21,11.4,4.0
O=C(Nc1ccc2c(c1)OCCO2)N1CCC2(CC1)Nc1cc(F)ccc1-n1cccc12,-1.6,68.5*
CN1C(=O)CC(c2ccccc2[N+](=O)[O-])C2=C1CC(C)(C)CC2=O (stereo not drawn),-2.0,4.7
CN(C)CCNC(=O)CC12CC3CC(C1)CC(c1ccccc1)(C3)C2,-2.1,64.4*
COc1ccc(C2=NN3C(C2)c2cccc(OC)c2OC32CCCCC2)cc1OC (stereo not drawn),-10.5,52.0*
CCCn1cc2c3c(cccc31)CN(C(=O)c1ccc(F)cc1)CC2,-0.5,94.3*
Cc1ccc(-c2cc([C@H]3[C@@H]4C=CCC[C@@]4(C)C(=O)N3Cc3ccccc3)ccc2F)cc1,-0.7,17.5
C=CCOc1ccc(/C=C2\SC(N3CCN(C(C)=O)CC3)=NC2=O)cc1,-3.7,0.0
COc1cccc(C2=NC(C)(C)NC(c3ccccc3O)C2)c1 (stereo not drawn),-3.1,65.0*
SMILES,Pf apPOL inh,mHTT CaM bind
CCc1cccc(NC(=O)c2cn3c(n2)CCCC3)c1,0.4,23.1
O=C(O)C1CC=CCC1c1ccc(Cl)cc1Cl (stereo not drawn),-1.0,.
Cc1ccc(/C=C(\C#N)c2nc3ccc(C)cc3[nH]2)cc1,1.0,-12.2
CSc1nnc2c(n1)OC(c1cccs1)Nc1ccccc1-2 (stereo not drawn),-1.6,6.0
CCCNC(=O)c1cccc(-c2nc(-c3ccccc3)no2)c1,-11.8,-1.4
COc1ccccc1N1C(=O)N(c2ccc(C)c(Cl)c2)C2CS(=O)(=O)CC21 (stereo not drawn),-5.5,-7.1
COc1ccc(-c2noc(CCC(=O)NC(C)c3ccc4c(c3)OCCO4)n2)cc1 (stereo not drawn),-13.3,2.0
Cn1cc2c3c(cccc31)CN(C(=O)NCCc1ccccc1)CC2,-5.1,8.9
COCC(C)(O)CNC(=O)C(=O)NC1CC1 (stereo not drawn),-3.0,-14.3
CCOC1=NN(c2ccc([N+](=O)[O-])cc2)C(=O)/C1=C/c1ccc(Cl)cc1,-2.4,34.0
O=C(O)C1Nc2c(O)ccc(Br)c2C2C=CCC12 (stereo not drawn),-1.8,100.3*
O=C(CCS(=O)(=O)Cc1cccc(Cl)c1)NC1CCCCC1,-13.1,-7.0
CC(=O)Nc1ccc(C(=O)N2CCc3cn(CC(C)C)c4cccc(c34)C2)cc1,-1.3,72.5*
COCCn1cc2c3c(cccc31)CN(C(=O)c1ccc(OC)cc1C)CC2,-3.3,51.4*
Cc1ccc(S(=O)(=O)N2CCC(=O)N([C@H](COCc3cccc(C)c3)C(C)C)CC2)cc1,-3.9,-9.0

# Screening data from PubChem BioAssay.
